# Assay results published in PubChem BioAssay.
# Where “and” joins values, the source holds several entries; their conditions need not be identical. Equal entries are not always repeated. The list shows a part of the results. Records with an inconclusive call do not appear. Calls of active or inactive are those of the source.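 How the source made its calls, unless noted: active means thallium entry rate above the same plate's blocked-transporter control wells by more than 3 SD; inconclusive means the two repeat wells disagree; inactive means the rest.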
# Legend:
# [1] = molecular target: Solute carrier family 12 member 5 (Homo sapiens) (UniProt Q9H2X9); test: retest of KCC2 transport modulators without sodium – cell-based, HEK293 KCC2, thallium flux, secondary assay, confirmation (AID 1713;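 active means thallium flux slope above the same plate's solvent-only control mean plus 3 SD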); conditions: FluoZin2 fluorescence, at 10 µM, stronger effect = higher value
# PubChem AID 1714 = conditions: HEK293-KCC2 + bumetanide/ouabain, thallium flux FluoZin2; at 10 µM; stronger effect = higher value
# [2] = compound effects on native HEK Tl+ uptake – HEK cells, counterscreen 1, counter-screen for KCC2 modulator project, confirmation (AID 1716;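 active means thallium flux rate significantly above the same plate's solvent-only control wells, beyond their mean plus 3 SD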); conditions: HEK293 parental cells, thallium flux FluoZin2, ouabain; at 10 µM; baseline-ratio fluorescence slope, 10–20 s after thallium
# [3] = molecular target: Solute carrier family 12 member 5 (Homo sapiens) (UniProt Q9H2X9); test: modulation of KCC2 thallium flux in HEK cells – cell-based, ouabain, retest, confirmation (AID 1717;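 active means thallium flux slope beyond 3 SD from same-plate DMSO control mean in most replicates, usually higher, sometimes lower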;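 further: slope of initial-normalized fluorescence between seconds 10 and 20 after thallium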); conditions: HEK293-KCC2, thallium flux FluoZin2 fluorescence, at 10 µM, bidirectional: low = inhibitor, high = activator
# [4] = native HEK Tl+ uptake effects, second counter-screen – HEK cells, counterscreen 2, counter-screen for KCC2 modulator project, confirmation (AID 1718;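 active means thallium flux slope above the same plate's solvent-control mean plus 3 SD in both duplicate wells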;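 further: run without ouabain in cells lacking the KCC2 cotransporter; slope of fluorescence scaled to its starting value between 10 and 20 s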); conditions: HEK293 parental, thallium flux FluoZin-2 fluorescence slope; at 10 µM
# [5] = molecular target: Solute carrier family 12 member 5 (Homo sapiens) (UniProt Q9H2X9); test: retest of KCC2 transport modulation, ouabain-free – cell-based, HEK293 KCC2, thallium flux, FluoZin2, secondary assay 2, confirmation (AID 1715;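 active means thallium flux slope more than 3 SD above or below the plate's solvent-only control mean, mostly below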;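 further: raw slope with 0.1% DMSO as baseline and bumetanide as block control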); conditions: HEK293-KCC2, thallium flux FluoZin2 fluorescence; at 10 µM; actives lie on both sides; F/F0 rise rate, 10–20 s post-thallium
# [6] = inhibitors of TNFa-induced NFkB p65 translocation, primary screen, imaging, HUVEC, MLSMR starter and 10KST1 sets (AID 438;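 active means inhibition above 20% together with a positive visual image hit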;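 further: compound added about 3h40 before a 20 min TNFalpha stimulation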;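 on inhibition: signal is the nuclear over cytoplasmic p65 intensity ratio per well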); conditions: HUVEC TNFa-induced p65 nuclear translocation; cell count: measured here: nuclei count (cytotoxicity indicator), at 2.08 µM; inhibition: at 2 µM, stronger effect = higher value, 0% TNFa-plus-vehicle, 100% no-TNFa wells
# [7] = reduction of polyQ htt aggregates in cells – imaging, exon1htt(103Q)mCFP cells, high-content imaging, primary screen (AID 483;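 active means visual image review flags a hit and inhibition of aggregation exceeds 20%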;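 further: compound exposure lasted 3 days before fixation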;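 on nuclei count: percent of the per-plate median nuclei count of sample wells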); conditions: exon1htt(103Q)mCFP cell line, aggregate imaging, at 2 µM; inhibition of aggregation: stronger effect = higher value; nuclei count: measured here: cell count, toxicity
# [8] = endothelial E-selectin expression blockers – imaging, HUVEC, immunofluorescence, MLSMR starter and 10KST1 sets, primary screen (AID 487;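 active means visually confirmed hit in the image check and inhibition above 20%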;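 on inhibition: signal is fraction of cell area covered by stained E-selectin grains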;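 on nuclei count: 100% = median nuclei count of all wells on the same plate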); conditions: HUVEC TNFalpha-induced E-selectin immunofluorescence imaging, at 2 µM; inhibition: stronger effect = higher value; nuclei count: measured here: cell number, toxicity
# [9] = molecular target: Voltage-gated potassium channel subunit beta-2 (Rattus norvegicus) (UniProt P62483); test: inhibitors of rat Kvbeta2 reductase activity – biochemical, NADPH fluorescence, primary screen (AID 622;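 active means fluorescence slope higher than the sample average by over 3 SD, cut at about -0.22 in these data, passing the limit was not always enough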;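 further: slope of raw intensity against log time taken from 70 to 1610 s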); conditions: recombinant KvBeta, 4-cyanobenzaldehyde reduction, at 10 µM, stronger effect = higher value
# [10] = molecular target: Voltage-gated potassium channel subunit beta-2 (Rattus norvegicus) (UniProt P62483); test: enhancers of rat Kvbeta2 NADPH turnover – biochemical, NADPH fluorescence, primary screen (AID 623;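 active means NADPH fluorescence slope more negative than the mean of all samples by about 3 SD, 99.7% confidence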;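 further: fluorescence intensity change per second fitted from 20 to 320 s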); conditions: Recombinant KvBeta, NADPH fluorescence decrease slope, 10 min; at 10 µM; stronger effect = lower value
# [11] = molecular target: Alpha-2C adrenergic receptor (Homo sapiens) (UniProt P18825); test: compounds altering alpha2C-coupled GIRK flux – cell-based, HEK293 alpha2C/GIRK1/2, thallium flux, primary screen (AID 624;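 active means fluorescence slope after compound addition differing from the mean of all screened samples at 99.7% confidence, in either direction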;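 further: slope of fluorescence ratio to pre-addition baseline per second over 15 to 24 s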); conditions: thallium flux BTC fluorescence, at 10 µM, actives lie on both sides
# [12] = inhibitors of larval lipid processing in zebrafish, primary screen, whole organism, PED6 fluorescence, gall bladder and intestine (AID 686;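 active means a full or partial loss of lipid-probe fluorescence in the fish gall bladder, intestine or both, judged by eye; inactive means no fluorescence loss, or compound toxic to the fish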;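 further: larvae 5 to 7 days old with five fish per well; signal comes from phospholipase A2 cleavage of quenched PED6 carried via bile; overnight exposure to compound and PED6 before scoring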); conditions: Zebrafish larvae PED6 lipid processing, fluorescence scoring; screened at 20 µM (by protocol)
# [13] = blockers of RIG-like receptor reporter activation – cell-based, Sendai virus stimulus, luciferase, 10K MLSCN set, TLR/RLR signaling modifier project, primary screen (AID 602276;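 active means inhibition at or above 50% at 10 µM; inactive means inhibition below 50%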;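 further: firefly luciferase from ISG56 promoter only with Renilla not read in this screen; 0% = Sendai virus plus DMSO and 100% = medium plus DMSO without virus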); conditions: HEK293 RL24 IRF3 luciferase reporter, at 10 µM, stronger effect = higher value
# [14] = TLR3 IRF3 reporter activation blockers – cell-based, poly I:C stimulus, luciferase, 10K MLSCN set, primary screen (AID 602277;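 active means inhibition of the reporter signal at or above 50%; inactive means inhibition below 50%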); conditions: HEK293-TLR3 RL24 IRF3 luciferase reporter, at 10 µM, stronger effect = higher value
# [15] = Primary imaging screen for DUSP6 inhibitors that restore phospho-Erk in transfected HeLa cells, chemical complementation (AID 609;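 active means compounds giving at least 50% inhibition in the cell-based MKP-3 phosphatase rescue imaging test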;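 on inhibition: phospho-Erk level distribution per well compared with pooled transfected vehicle control wells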); conditions: HeLa MKP-3 transfected, phospho-Erk imaging KS statistic, at 10 µM, cells stimulated with TPA for 15 min
# [16] = molecular target: Dual specificity protein phosphatase 6 (Homo sapiens) (UniProt Q16828); test: as above; conditions: HeLa MKP-3 transfected, phospho-Erk imaging KS statistic; at 10 µM; stronger effect = higher value; cells stimulated with TPA for 15 min
# [17] = loss of swimming-algae plug formation – whole organism, Chlamydomonas reinhardtii, WT vs cilia-less mutant, absorbance, 96-well, primary screen (AID 463189;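 active means inhibition at or above 50% relative to wild type and mutant plate controls; inactive means inhibition below 50%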;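 further: 0% = wild type cc124 cells in DMSO and 100% = ciliumless bld1 mutant cells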); conditions: Chlamydomonas reinhardtii gravitaxis, OD600 absorbance, 2 days; at 10 µM; stronger effect = higher value
# [18] = measured here: cell density z-score
# [19] = measured here: nuclear c-Myc green intensity z-score
# [20] = measured here: nuclear pErk red intensity z-score, stronger effect = higher value
# Sequence of Alpha-2C adrenergic receptor (Homo sapiens) (P18825 whole entry, looked up): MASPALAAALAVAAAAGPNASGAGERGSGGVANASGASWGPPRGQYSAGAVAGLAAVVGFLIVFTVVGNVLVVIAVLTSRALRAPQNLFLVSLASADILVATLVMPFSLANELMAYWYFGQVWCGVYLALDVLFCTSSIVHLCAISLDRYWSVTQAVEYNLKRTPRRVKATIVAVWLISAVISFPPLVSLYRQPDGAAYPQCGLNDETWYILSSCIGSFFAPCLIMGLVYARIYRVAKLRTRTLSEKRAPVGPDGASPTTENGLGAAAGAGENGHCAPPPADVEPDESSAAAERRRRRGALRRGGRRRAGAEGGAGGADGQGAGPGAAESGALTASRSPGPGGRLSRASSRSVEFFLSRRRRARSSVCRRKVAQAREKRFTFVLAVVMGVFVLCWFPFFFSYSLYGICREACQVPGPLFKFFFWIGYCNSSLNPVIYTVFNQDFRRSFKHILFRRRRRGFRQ
# Sequence of Dual specificity protein phosphatase 6 (Homo sapiens) (Q16828 whole entry, looked up): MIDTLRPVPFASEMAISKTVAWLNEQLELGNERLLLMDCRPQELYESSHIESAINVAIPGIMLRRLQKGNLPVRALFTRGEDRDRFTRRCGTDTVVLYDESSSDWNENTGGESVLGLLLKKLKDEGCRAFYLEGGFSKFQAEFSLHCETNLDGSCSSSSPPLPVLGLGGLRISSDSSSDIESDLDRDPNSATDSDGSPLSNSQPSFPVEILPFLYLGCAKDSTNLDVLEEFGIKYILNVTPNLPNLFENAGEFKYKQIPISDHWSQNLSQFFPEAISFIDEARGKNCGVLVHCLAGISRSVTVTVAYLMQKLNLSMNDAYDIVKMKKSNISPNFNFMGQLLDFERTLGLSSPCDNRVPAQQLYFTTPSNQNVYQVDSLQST
# Sequence of Voltage-gated potassium channel subunit beta-2 (Rattus norvegicus) (P62483 whole entry, looked up): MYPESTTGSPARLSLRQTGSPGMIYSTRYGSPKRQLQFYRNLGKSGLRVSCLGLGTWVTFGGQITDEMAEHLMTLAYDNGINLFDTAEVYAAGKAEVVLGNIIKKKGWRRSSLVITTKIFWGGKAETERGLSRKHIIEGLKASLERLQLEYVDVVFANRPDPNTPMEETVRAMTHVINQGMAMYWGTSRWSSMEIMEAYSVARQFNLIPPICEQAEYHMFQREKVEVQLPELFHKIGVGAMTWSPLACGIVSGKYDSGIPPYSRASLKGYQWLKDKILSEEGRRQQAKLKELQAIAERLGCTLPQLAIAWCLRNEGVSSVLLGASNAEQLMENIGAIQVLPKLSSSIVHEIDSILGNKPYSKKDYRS
# Sequence of Solute carrier family 12 member 5 (Homo sapiens) (Q9H2X9 whole entry, looked up): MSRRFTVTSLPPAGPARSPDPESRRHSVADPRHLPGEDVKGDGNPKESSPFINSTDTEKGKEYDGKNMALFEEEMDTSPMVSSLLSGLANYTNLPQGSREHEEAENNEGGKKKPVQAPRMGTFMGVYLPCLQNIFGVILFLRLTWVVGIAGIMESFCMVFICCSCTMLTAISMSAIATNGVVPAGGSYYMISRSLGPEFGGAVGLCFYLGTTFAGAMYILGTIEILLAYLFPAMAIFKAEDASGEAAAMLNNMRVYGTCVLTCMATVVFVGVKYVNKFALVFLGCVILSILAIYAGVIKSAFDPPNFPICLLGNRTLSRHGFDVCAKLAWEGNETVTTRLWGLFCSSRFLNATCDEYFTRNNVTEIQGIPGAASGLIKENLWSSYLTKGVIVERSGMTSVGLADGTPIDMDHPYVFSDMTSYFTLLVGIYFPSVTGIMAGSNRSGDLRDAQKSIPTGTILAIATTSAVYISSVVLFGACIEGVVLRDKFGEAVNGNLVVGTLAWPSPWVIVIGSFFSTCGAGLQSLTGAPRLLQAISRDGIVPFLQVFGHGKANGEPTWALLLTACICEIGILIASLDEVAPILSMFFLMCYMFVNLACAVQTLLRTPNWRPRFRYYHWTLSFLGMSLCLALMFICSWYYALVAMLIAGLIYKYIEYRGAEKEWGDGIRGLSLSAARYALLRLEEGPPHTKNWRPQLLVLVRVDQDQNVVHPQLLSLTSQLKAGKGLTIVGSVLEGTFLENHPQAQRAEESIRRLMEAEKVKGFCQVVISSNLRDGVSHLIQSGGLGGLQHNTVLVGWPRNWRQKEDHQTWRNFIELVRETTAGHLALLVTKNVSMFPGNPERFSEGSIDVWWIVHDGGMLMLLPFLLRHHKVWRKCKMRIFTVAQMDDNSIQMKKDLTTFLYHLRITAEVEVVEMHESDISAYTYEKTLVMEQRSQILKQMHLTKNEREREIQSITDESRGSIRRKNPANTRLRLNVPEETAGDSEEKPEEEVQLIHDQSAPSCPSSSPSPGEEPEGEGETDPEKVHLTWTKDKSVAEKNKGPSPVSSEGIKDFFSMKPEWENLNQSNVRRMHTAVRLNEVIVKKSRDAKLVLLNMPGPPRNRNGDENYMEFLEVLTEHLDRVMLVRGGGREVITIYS
compound,measurement,setting,value
COC(=O)c1sc(NC(=S)NC(=O)c2ccc(C)cc2)nc1C,normalised thallium flux (F/F0 slope),[1],0.0256 (active)
same,normalized thallium flux,PubChem AID 1714,0.104 (active)
same,thallium flux rate (normalised fluorescence),[2],0.0618 (active)
same,"raw Tl+ flux slope (below DMSO = inhibition, above = activation)",[3],0.0617 (active)
same,thallium flux slope,[4],0.0234 (active)
Cc1ccccc1NC(=S)NNC(=O)c1cccc(Br)c1,normalised thallium flux (F/F0 slope),[1],0.0117 (inactive)
same,normalized thallium flux,PubChem AID 1714,0.028 (active)
same,normalized thallium flux,[5],0.0325 (inactive)
same,"raw Tl+ flux slope (below DMSO = inhibition, above = activation)",[3],0.0311 (active)
same,thallium flux slope,[4],0.0126 (inactive)
Cc1c(C(=O)NC(=S)NCc2cccnc2)oc2ccccc12,normalised thallium flux (F/F0 slope),[1],0.025 (active)
same,normalized thallium flux,PubChem AID 1714,0.0479 (active)
same,thallium flux rate (normalised fluorescence),[2],0.028 (active)
same,"raw Tl+ flux slope (below DMSO = inhibition, above = activation)",[3],0.0308 (active)
same,thallium flux slope,[4],0.0284 (active)
Cc1ccc(N=Cc2c(O)n(-c3nccs3)c(=O)c3ccccc23)c(C)c1,normalised thallium flux (F/F0 slope),[1],0.000176 (active)
same,normalized thallium flux,PubChem AID 1714,-0.00484 (active)
same,normalized thallium flux,[5],0.0195 (active)
same,"raw Tl+ flux slope (below DMSO = inhibition, above = activation)",[3],0.0222 (active)
same,thallium flux slope,[4],0.00674 (active)
Cc1cccc(-n2c(SCC(N)=O)nc3c(c2=O)C2(CCCCC2)Cc2ccccc2-3)c1,normalised thallium flux (F/F0 slope),[1],0.00538 (inactive)
same,normalized thallium flux,PubChem AID 1714,0.017 (active)
same,normalized thallium flux,[5],0.032 (inactive)
same,thallium flux rate (normalised fluorescence),[2],0.0115 (active)
same,thallium flux slope,[4],0.0138 (active)
CC(C)n1cnc2c(Nc3cccc(Cl)c3)nc(N(CCO)CCCO)nc21,normalised thallium flux (F/F0 slope),[1],0.00575 (inactive)
same,normalized thallium flux,PubChem AID 1714,0.00472 (inactive)
same,normalized thallium flux,[5],0.0232 (active)
same,thallium flux rate (normalised fluorescence),[2],0.0075 (inactive)
same,thallium flux slope,[4],0.0113 (inactive)
Cc1ccc(-n2ncc3c(Nc4cccc(C(=O)O)c4)ncnc32)cc1,normalised thallium flux (F/F0 slope),[1],0.00874 (inactive)
same,normalized thallium flux,PubChem AID 1714,0.00541 (inactive)
same,normalized thallium flux,[5],0.0319 (inactive)
same,"raw Tl+ flux slope (below DMSO = inhibition, above = activation)",[3],0.0185 (inactive)
same,thallium flux slope,[4],0.0099 (inactive)
O=C(Oc1c(-c2ccco2)oc2ccccc2c1=O)c1cccnc1,normalised thallium flux (F/F0 slope),[1],0.0222 (active)
same,normalized thallium flux,PubChem AID 1714,0.0675 (active)
same,normalized thallium flux,[5],0.0399 (inactive)
same,"raw Tl+ flux slope (below DMSO = inhibition, above = activation)",[3],0.0573 (active)
COc1ccccc1-n1cnc2cc(NS(=O)(=O)c3ccccc3)ccc21,cell count,[6],720
same,inhibition,[6],-12.5% (inactive)
same,inhibition of aggregation,[7],1.2% (inactive)
same,nuclei count,[7],90.2%
same,inhibition,[8],-14.6% (inactive)
same,nuclei count,[8],108%
same,fluorescence slope,[9],-0.46 (inactive)
same,NADPH fluorescence slope,[10],-1.9e-05 (inactive)
same,slope,[11],0.00351 (inactive)
same,outcome,[12],inactive
same,normalised thallium flux (F/F0 slope),[1],0.00507 (inactive)
same,normalized thallium flux,PubChem AID 1714,0.00527 (inactive)
same,normalized thallium flux,[5],0.0252 (active)
same,thallium flux rate (normalised fluorescence),[2],0.0068 (inactive)
same,thallium flux slope,[4],0.00966 (inactive)
same,inhibition,[13],-18.8% (inactive)
same,inhibition,[14],98.4% (active)
CS(=O)(=O)N(CC(=O)N1CCN(c2ccc(F)cc2)CC1)C1CCCCC1,normalised thallium flux (F/F0 slope),[1],0.00629 (inactive)
same,normalized thallium flux,PubChem AID 1714,0.00489 (inactive)
same,thallium flux rate (normalised fluorescence),[2],0.00762 (inactive)
same,"raw Tl+ flux slope (below DMSO = inhibition, above = activation)",[3],0.0176 (active)
same,thallium flux slope,[4],0.0102 (inactive)
O=c1c2ccccc2[nH]c(=S)n1CCN1CCC(=C(c2ccc(F)cc2)c2ccc(F)cc2)CC1,cell count,[6],603
same,inhibition,[6],-12.2% (inactive)
same,inhibition of aggregation,[7],12% (inactive)
same,nuclei count,[7],92.5%
same,inhibition,[8],-105% (inactive)
same,nuclei count,[8],132%
same,z-score,[15]; [18],-1.63
same,z-score,[15]; [19],-0.997
same,z-score,[15]; [20],0.771
same,inhibition,[16],-4.44% (inactive)
same,fluorescence slope,[9],-0.452 (inactive)
same,NADPH fluorescence slope,[10],-0.000101 (inactive)
same,slope,[11],0.00649 (inactive)
same,outcome,[12],inactive
same,normalised thallium flux (F/F0 slope),[1],0.00677 (inactive)
same,normalized thallium flux,PubChem AID 1714,0.0111 (active)
same,normalized thallium flux,[5],0.0294 (inactive)
same,thallium flux rate (normalised fluorescence),[2],0.00955 (active)
same,inhibition,[17],-8.89% (inactive)
same,inhibition,[13],8.28% (inactive)
same,inhibition,[14],23.8% (inactive)
CC1Cc2ccccc2N1C(=O)CSc1nc2ccccc2o1 (stereo not given),normalised thallium flux (F/F0 slope),[1],0.00599 (inactive)
same,normalized thallium flux,PubChem AID 1714,0.0054 (inactive)
same,"raw Tl+ flux slope (below DMSO = inhibition, above = activation)",[3],0.0143 (active)
same,thallium flux slope,[4],0.00901 (inactive)
C/C(=N\NC(=S)NC1CCCCC1)c1ccc(C)o1,normalized thallium flux,PubChem AID 1714,0.0335 (active)
same,normalized thallium flux,[5],0.0359 (inactive)
same,thallium flux rate (normalised fluorescence),[2],0.017 (active)
same,"raw Tl+ flux slope (below DMSO = inhibition, above = activation)",[3],0.0406 (active)
CCOC(=O)c1c(NC(=S)NC)sc2c1CCCC2,normalised thallium flux (F/F0 slope),[1],0.0181 (active)
same,normalized thallium flux,[5],0.0972 (active)
same,thallium flux rate (normalised fluorescence),[2],0.0987 (active)
same,thallium flux slope,[4],0.101 (active)
CCCCC(=O)O[C@H]1CC[C@H]2[C@@H]3CCc4cc(O)ccc4[C@H]3CC[C@]12C,cell count,[6],524
same,inhibition,[6],-3.1% (inactive)
same,inhibition of aggregation,[7],7% (inactive)
same,nuclei count,[7],88.9%
same,inhibition,[8],-104% (inactive)
same,nuclei count,[8],131%
same,z-score,[15]; [18],-0.577
same,z-score,[15]; [19],-1.69
same,z-score,[15]; [20],-0.657
same,inhibition,[16],-0.828% (inactive)
same,fluorescence slope,[9],-0.453 (inactive)
same,NADPH fluorescence slope,[10],-3e-05 (inactive)
same,slope,[11],0.00721 (inactive)
same,inhibition,[17],22.7% (inactive)
same,inhibition,[13],16.8% (inactive)
same,inhibition,[14],40.4% (inactive)
CCC(CC)NC(=O)CSc1nnc(-c2c[nH]c3ccccc23)o1,normalized thallium flux,PubChem AID 1714,0.00461 (inactive)
same,normalized thallium flux,[5],0.0248 (active)
same,thallium flux rate (normalised fluorescence),[2],0.00757 (inactive)
same,thallium flux slope,[4],0.0106 (inactive)
O=C(CSc1cccc2cccnc12)N/N=C/c1cccnc1,normalized thallium flux,PubChem AID 1714,0.0504 (active)
same,normalized thallium flux,[5],0.0285 (inactive)
same,thallium flux rate (normalised fluorescence),[2],0.0251 (active)
same,"raw Tl+ flux slope (below DMSO = inhibition, above = activation)",[3],0.0449 (active)
same,thallium flux slope,[4],0.0116 (active)
CCO/C([O-])=N/c1c[n+](N2CCOCC2)no1,cell count,[6],669
same,inhibition,[6],9.9% (inactive)
same,inhibition of aggregation,[7],-18.2% (inactive)
same,nuclei count,[7],97.5%
same,inhibition,[8],-28.6% (inactive)
same,nuclei count,[8],122%
same,z-score,[15]; [18],-0.87
same,z-score,[15]; [19],-0.27
same,z-score,[15]; [20],-1.04
same,inhibition,[16],16.8% (inactive)
same,fluorescence slope,[9],-0.482 (inactive)
same,NADPH fluorescence slope,[10],-6e-05 (inactive)
same,slope,[11],0.00537 (inactive)
same,inhibition,[17],2.9% (inactive) and 18.7% (inactive)
same,inhibition,[13],-10.8% (inactive)
same,inhibition,[14],-12.7% (inactive)
